Measurements published in PubChem BioAssay (NCATS).
Inconclusive results are not listed. Entries that show only a call come without a potency. The source made the active and inactive calls. Calls follow the shape of the full dose curve.

The compounds below were run against Atrial natriuretic peptide receptor 1 (Homo sapiens) (UniProt P16066) (assay: Natriuretic polypeptide receptor (hNpr1) antagonism - Pilot screen (AID 1347049;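 also: HEK293 cells with hNpr1 and GloSensor cGMP luciferase stimulated by 0.1 nM hNppA; agonist-evoked cGMP luminescence read 20 min after hNppA addition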)). Conditions: hNpr1 cells, antagonist mode cGMP read-out; series mostly up to 57.5 µM.
Atrial natriuretic peptide receptor 1 (Homo sapiens), sequence (P16066 whole entry, looked up): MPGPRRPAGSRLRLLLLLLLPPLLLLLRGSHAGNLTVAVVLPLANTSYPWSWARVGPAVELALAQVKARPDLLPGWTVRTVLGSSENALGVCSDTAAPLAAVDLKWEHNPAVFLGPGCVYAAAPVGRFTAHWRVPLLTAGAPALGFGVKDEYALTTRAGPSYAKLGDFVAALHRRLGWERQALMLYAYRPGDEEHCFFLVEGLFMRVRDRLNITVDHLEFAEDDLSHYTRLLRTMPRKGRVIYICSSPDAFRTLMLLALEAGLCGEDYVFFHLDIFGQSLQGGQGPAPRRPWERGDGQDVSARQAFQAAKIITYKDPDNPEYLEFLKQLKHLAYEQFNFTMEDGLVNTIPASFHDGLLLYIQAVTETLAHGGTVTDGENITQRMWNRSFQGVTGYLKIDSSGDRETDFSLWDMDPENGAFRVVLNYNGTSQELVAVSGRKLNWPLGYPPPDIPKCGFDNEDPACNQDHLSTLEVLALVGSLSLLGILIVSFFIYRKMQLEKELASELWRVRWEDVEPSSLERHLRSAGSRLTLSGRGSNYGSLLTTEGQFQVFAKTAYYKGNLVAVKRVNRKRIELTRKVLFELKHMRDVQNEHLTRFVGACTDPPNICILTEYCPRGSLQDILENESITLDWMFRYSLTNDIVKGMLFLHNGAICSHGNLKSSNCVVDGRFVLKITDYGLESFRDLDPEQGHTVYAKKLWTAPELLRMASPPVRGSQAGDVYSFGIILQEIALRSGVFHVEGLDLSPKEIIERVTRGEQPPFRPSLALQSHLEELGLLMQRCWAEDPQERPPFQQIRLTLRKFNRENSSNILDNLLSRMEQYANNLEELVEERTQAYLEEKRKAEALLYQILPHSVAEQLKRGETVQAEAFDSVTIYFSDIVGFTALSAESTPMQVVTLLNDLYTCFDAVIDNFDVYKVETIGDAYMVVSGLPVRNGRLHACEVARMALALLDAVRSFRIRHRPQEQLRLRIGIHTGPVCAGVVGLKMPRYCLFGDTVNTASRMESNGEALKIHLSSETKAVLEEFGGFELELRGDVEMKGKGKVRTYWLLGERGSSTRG
Procedure, shortened: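 Cells expressing receptor plus cGMP biosensor are seeded and incubated overnight at 37C, then loaded with GloSensor reagent (2% final) at room temperature for 2 h. Library compounds go on for 30 min. A pre-read precedes agonist (hNppA, 0.1 nM final) and a 20-min readout.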
With O=c1[nH]cc(F)c(=O)[nH]1 the Potency was “inactive”.
For Clc1ccc(C(c2ccccc2Cl)C(Cl)Cl)cc1 (centres undefined), the Potency was “inactive”.
CN1CCN2c3ccccc3Cc3ccccc3C2C1 (centres undefined) was tested, and the Potency was “inactive”.
CN(C)c1nc(N(C)C)nc(N(C)C)n1 was tested, and the Potency was “inactive”.
In the case of CN(C)CCOC(c1ccccc1)c1ccccc1, the Potency is reported as “inactive”.
For CN1C(C(=O)Nc2ccccn2)=C(O)c2ccccc2S1(=O)=O, the Potency was “inactive”.
With CN1CCN(C2=Nc3cc(Cl)ccc3Nc3ccccc32)CC1 the Potency was “inactive”.
In the case of CN1CCC(=C2c3ccccc3CC(=O)c3sccc32)CC1, the Potency is reported as “inactive”.
For CC(C)Cc1ccc(C(C)C(=O)O)cc1 (centres undefined), the Potency was “inactive”.
In the case of CCOC(=O)c1ncn2c1CN(C)C(=O)c1cc(F)ccc1-2, the Potency is reported as “inactive”.
With Cc1cc(C(C)(C)C)c(O)c(C)c1CC1=NCCN1 the Potency was “inactive”.
OCCN(CCO)c1nc(N2CCCCC2)c2nc(N(CCO)CCO)nc(N3CCCCC3)c2n1 was tested, and the Potency was “inactive”.
In the case of CC12CC3CC(C)(C1)CC(N)(C3)C2, the Potency is reported as “inactive”.
For OCCN1CCN(CCCN2c3ccccc3Sc3ccc(C(F)(F)F)cc32)CC1, the Potency was “inactive”.
For CN1CCC(=C2c3ccccc3C=Cc3ccccc32)CC1, the Potency was “inactive”.
In the case of Cn1c(=O)c2[nH]cnc2n(C)c1=O, the Potency is reported as “inactive”.
In the case of Nc1ccn([C@H]2CC[C@@H](CO)O2)c(=O)n1, the Potency is reported as “inactive”.
With Cc1cn([C@H]2C[C@H](N=[N+]=[N-])[C@@H](CO)O2)c(=O)[nH]c1=O the Potency was “inactive”.
CC(C(=O)O)c1cccc(C(=O)c2ccccc2)c1 (centres undefined) was tested, and the Potency was “inactive”.
COc1cc2nc(N3CCN(C(=O)c4ccco4)CC3)nc(N)c2cc1OC was tested, and the Potency was “inactive”.
COc1cc2nc(N3CCN(C(=O)C4COc5ccccc5O4)CC3)nc(N)c2cc1OC (centres undefined) was tested, and the Potency was “inactive”.
In the case of CN1CCN(CCCN2c3ccccc3Sc3ccc(Cl)cc32)CC1, the Potency is reported as “inactive”.
With C[C@H]1c2cccc(O)c2C(O)=C2C(=O)[C@]3(O)C(O)=C(C(N)=O)C(=O)[C@@H](N(C)C)[C@@H]3[C@@H](O)[C@@H]21 the Potency was “inactive”.
In the case of NC12CC3CC(CC(C3)C1)C2, the Potency is reported as “inactive”.
In the case of Clc1ccccc1C(c1ccccc1)(c1ccccc1)n1ccnc1, the Potency is reported as “inactive”.
For CCc1cccc2c3c([nH]c12)C(CC)(CC(=O)O)OCC3 (centres undefined), the Potency was “inactive”.
NCCCCCC(=O)O was tested, and the Potency was “inactive”.

The compounds below were run against Atrial natriuretic peptide receptor 2 (Homo sapiens) (UniProt P20594) (assay: Natriuretic polypeptide receptor (hNpr2) antagonism - Pilot subtype selectivity assay (AID 1347050; also: potency is read from the fitted curve at half-maximal effect)). Conditions: NPR2-expressing cells, cGMP antagonist-mode read-out; series mostly up to 38.3 µM.
Atrial natriuretic peptide receptor 2 (Homo sapiens), sequence (P20594 whole entry, looked up): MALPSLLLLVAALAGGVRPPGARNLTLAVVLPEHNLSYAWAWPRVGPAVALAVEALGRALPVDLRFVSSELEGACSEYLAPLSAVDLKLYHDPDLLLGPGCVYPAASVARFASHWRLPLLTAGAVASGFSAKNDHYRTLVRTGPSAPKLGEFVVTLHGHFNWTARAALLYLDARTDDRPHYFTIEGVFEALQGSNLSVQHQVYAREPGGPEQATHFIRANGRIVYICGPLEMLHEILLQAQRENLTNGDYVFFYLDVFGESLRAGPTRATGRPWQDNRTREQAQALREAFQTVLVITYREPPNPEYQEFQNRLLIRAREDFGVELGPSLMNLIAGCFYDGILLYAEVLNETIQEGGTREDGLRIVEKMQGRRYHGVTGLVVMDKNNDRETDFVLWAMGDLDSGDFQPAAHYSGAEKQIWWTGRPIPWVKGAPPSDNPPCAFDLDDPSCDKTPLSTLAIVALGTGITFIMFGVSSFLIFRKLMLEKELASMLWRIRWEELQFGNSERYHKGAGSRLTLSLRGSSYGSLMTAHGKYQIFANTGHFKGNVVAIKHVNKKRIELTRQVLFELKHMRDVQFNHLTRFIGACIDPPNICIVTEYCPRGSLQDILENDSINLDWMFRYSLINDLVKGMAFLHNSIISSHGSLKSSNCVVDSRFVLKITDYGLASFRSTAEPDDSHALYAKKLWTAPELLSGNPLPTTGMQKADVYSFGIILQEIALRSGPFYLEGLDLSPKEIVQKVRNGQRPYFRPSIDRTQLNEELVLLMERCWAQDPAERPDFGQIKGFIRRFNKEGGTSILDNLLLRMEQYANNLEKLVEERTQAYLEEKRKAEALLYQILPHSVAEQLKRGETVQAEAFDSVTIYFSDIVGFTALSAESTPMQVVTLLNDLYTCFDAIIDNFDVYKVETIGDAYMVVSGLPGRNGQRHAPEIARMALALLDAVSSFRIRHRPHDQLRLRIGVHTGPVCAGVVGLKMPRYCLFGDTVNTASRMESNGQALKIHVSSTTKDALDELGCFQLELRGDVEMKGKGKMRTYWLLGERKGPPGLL
Procedure, shortened: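 Read-out: GloSensor luminescence (CCD imager), baseline vs post-stimulation. HEK293 cells expressing hNpr2; compounds pre-incubated 30-50 min at ambient temperature; hNppC 1 nM final, 20 min.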
In the case of O=c1[nH]cc(F)c(=O)[nH]1, the Potency is reported as “inactive”.
In the case of Clc1ccc(C(c2ccccc2Cl)C(Cl)Cl)cc1 (centres undefined), the Potency is reported as “inactive”.
With CN1CCN2c3ccccc3Cc3ccccc3C2C1 (centres undefined) the Potency was “inactive”.
With CN(C)c1nc(N(C)C)nc(N(C)C)n1 the Potency was “inactive”.
For CN(C)CCOC(c1ccccc1)c1ccccc1, the Potency was “inactive”.
With CCOC(=O)Nc1ccc(NCc2ccc(F)cc2)nc1N the Potency was “inactive”.
For CN1C(C(=O)Nc2ccccn2)=C(O)c2ccccc2S1(=O)=O, the Potency was “inactive”.
With CN1CCN(C2=Nc3cc(Cl)ccc3Nc3ccccc32)CC1 the Potency was 10.4 µM (active).
CC(C)Cc1ccc(C(C)C(=O)O)cc1 (centres undefined) was tested, and the Potency was “inactive”.
For CCOC(=O)c1ncn2c1CN(C)C(=O)c1cc(F)ccc1-2, the Potency was “inactive”.
With Cc1cc(C(C)(C)C)c(O)c(C)c1CC1=NCCN1 the Potency was “inactive”.
For OCCN(CCO)c1nc(N2CCCCC2)c2nc(N(CCO)CCO)nc(N3CCCCC3)c2n1, the Potency was “inactive”.
CC12CC3CC(C)(C1)CC(N)(C3)C2 was tested, and the Potency was “inactive”.
In the case of OCCN1CCN(CCCN2c3ccccc3Sc3ccc(C(F)(F)F)cc32)CC1, the Potency is reported as “inactive”.
With CN1CCC(=C2c3ccccc3C=Cc3ccccc32)CC1 the Potency was 11.7 µM (active).
For Cn1c(=O)c2[nH]cnc2n(C)c1=O, the Potency was “inactive”.
With Nc1ccn([C@H]2CC[C@@H](CO)O2)c(=O)n1 the Potency was “inactive”.
For Cc1cn([C@H]2C[C@H](N=[N+]=[N-])[C@@H](CO)O2)c(=O)[nH]c1=O, the Potency was “inactive”.
For CC(C(=O)O)c1cccc(C(=O)c2ccccc2)c1 (centres undefined), the Potency was “inactive”.
COc1cc2nc(N3CCN(C(=O)c4ccco4)CC3)nc(N)c2cc1OC was tested, and the Potency was “inactive”.
COc1cc2nc(N3CCN(C(=O)C4COc5ccccc5O4)CC3)nc(N)c2cc1OC (centres undefined) was tested, and the Potency was “inactive”.
CN1CCN(CCCN2c3ccccc3Sc3ccc(Cl)cc32)CC1 was tested, and the Potency was 18.5 µM (active).
In the case of C[C@H]1c2cccc(O)c2C(O)=C2C(=O)[C@]3(O)C(O)=C(C(N)=O)C(=O)[C@@H](N(C)C)[C@@H]3[C@@H](O)[C@@H]21, the Potency is reported as “inactive”.
In the case of NC12CC3CC(CC(C3)C1)C2, the Potency is reported as “inactive”.
In the case of Clc1ccccc1C(c1ccccc1)(c1ccccc1)n1ccnc1, the Potency is reported as “inactive”.
For CCc1cccc2c3c([nH]c12)C(CC)(CC(=O)O)OCC3 (centres undefined), the Potency was “inactive”.
With NCCCCCC(=O)O the Potency was “inactive”.
